# mHTT-CaM PPI inh – inhibitors of human mutant huntingtin-calmodulin interaction. P42858. AlphaScreen His-mHTT/GST-CaM binding, luminescence. inhibition, % at 15 µM. 190,000 compounds, 3.6% hits
# Pf apPOL inh – Pf-apPOL DNA polymerase inhibition; Recombinant Pf-apPOL, molecular beacon fluorescence, 1.5 h; inhibition, % at 10 µM; 210,000 compounds, 0.25% hits
# Numbers stand for hits; . = inactive; / = no result given; + = active, no number. Only some compounds are listed: those with a hit (about 3.5% of all), similar ones and a draw of the others. Cut-off read from the data, not from the text of the source: active = inhibition above about 50%; inactive = the rest.
SMILES,mHTT-CaM PPI inh,Pf apPOL inh
C1CCCN(C2CCN(C3CC4CCC3C4)CC2)CC1 (centres undefined),81.0,.
CC1=NN(c2ccccc2)C(=O)/C1=C/c1ccc(N(C)C)cc1,.,.
O=C(Oc1ccc2c(c1)OC(=Cc1ccccc1)C2=O)c1ccco1,.,.
COc1cc(C(CC(=O)N2CCCC2)c2c(OC)cc(OC)c3c(-c4ccccc4)cc(=O)oc23)cc(OC)c1OC (centres undefined),52,.
Cn1c(C(=O)NC(C)(C)C)cc2c1CCN(Cc1cccc(F)c1)C2,.,.
O=C(CN(C1CCCCC1)S(=O)(=O)c1ccccc1)N1CCN(c2ccc(F)cc2)CC1,60,.
COc1c(S(=O)(=O)Nc2ccccc2C(=O)O)ccc(Cl)c1Cl,.,.
O=C(NC1CCCCC1)N1CCN(c2ccc3nnc(-c4ccco4)n3n2)CC1,.,.
Cc1ccc(-c2nnc(CCC(=O)N3CCCCC3)c(=O)[nH]2)cc1Cl,.,.
Cc1ccc([N+](=O)[O-])cc1NC(=O)C(C)C,.,.
COc1ccc(-n2nc3c(c2NC(=O)c2cc(Cl)ccc2[N+](=O)[O-])CSC3)cc1,.,.
CC1=CC(=O)C=C/C1=N\OC1=C(O/N=C2\C=CC(=O)C=C2C)C(=O)c2ccccc2C1=O,+,.
CCC(C)(C)c1ccc(OCC(O)CN2CCOCC2)c(C(C)(C)CC)c1 (centres undefined),94.0,.
COc1cc(C(=O)O/N=C2/C=C(C(C)C)C(=O)C=C2C)cc(OC)c1OC,.,.
Cc1[nH]nc(SCC(=O)Nc2cc(Cl)ccc2O)c1[N+](=O)[O-],52,.
Cc1cccc(C(=O)N2CCN(C)CC2)c1,.,.
O=S(=O)(c1ccccc1)N(O)Cc1ccccc1,.,.
COc1ccccc1NC(=O)Nc1cccc2cccnc12,.,.
COc1ccc(CC(=O)N2CCC3(C2)C(=O)N(C)c2ccccc23)cc1Cl (centres undefined),.,.
CCN1CCn2cc(C(=O)NCc3ccc(C(F)(F)F)cc3)nc2C1,97,.
COCCNC(=O)C1CCN(Cc2cc3ccccc3n2Cc2cccc(F)c2)CC1,63,.
O=C(C=Cc1ccc2c(c1)OCCO2)c1cc(F)ccc1O,.,.
Cc1c(C=O)c2ccccc2n1CC(N)=O,.,.
O=C(CCC(=O)N1CC2CCCN2c2ccccc21)NCCc1ccccc1Cl (centres undefined),53,.
O=[N+]([O-])c1cc(Nc2ccccc2)c(C=Nc2ccccc2)c([N+](=O)[O-])c1,51.0,.
SMILES,mHTT-CaM PPI inh,Pf apPOL inh
Cc1noc(-c2cccnc2N2CCCN(C(=O)CCc3ccccc3)CC2)n1,.,.
COc1ccc(CNC(=O)c2cc(-c3cccnc3)nc3ccccc23)cc1,70,.
Cc1c(N2C(=O)CCC2=O)c(=O)n(-c2ccccc2)n1C,.,.
COc1cccc(NC(=O)c2ccccc2Cl)c1,.,.
CN(C)CCNC(=O)c1cc2c(=O)oc3ccccc3c2s1,.,.
CC(C(=O)NN)n1cnc2sc3c(c2c1=O)CCCC3 (centres undefined),.,/
CC(C)CC1C(=O)N(Cc2cn(CCC3OCCCO3)nn2)CCS(=O)(=O)N1Cc1ccc(-c2ccccc2)cc1 (centres undefined),53.5,.
COc1ccc(-c2nc(-c3nnn(-c4ccc(F)cc4)c3C)no2)cc1OC,.,.
O=C(O)CCC(C(=O)O)N1C(=O)c2c(Cl)c(Cl)c(Cl)c(Cl)c2C1=O (centres undefined),.,.
CC(=O)N1CCc2sc(C(=O)N3CCN(c4cc(C)ccc4C)CC3)cc2C1,65.0,.
CN(C)c1cccc(C(=O)N2CCC(CCOc3ccccc3)CC2)c1,86,.
CCC1CN2C=NC(N3CCN(C(=O)Cc4ccccc4OC)CC3)=CC2=N1 (centres undefined),.,.
O=C(Nc1ccc(Br)cc1F)c1ccco1,.,.
CCCc1cc(C2CCCN2Cc2cc(OC)c(O)c(OC)c2)no1 (centres undefined),.,.
COc1ccccc1CN1CCC(C(=O)NCCc2ccccc2)CC1,.,.
O=C1C[C@H]2C=CCc3cccc(c32)CN1Cc1ccc(F)cc1,.,.
COc1ccccc1/C=C/CN1CCN(c2ccc([N+](=O)[O-])cc2)CC1,53,.
O=C1CC(c2ccccc2)CC2=C1C(c1ccc(Br)cc1)Nc1ccccc1N2 (centres undefined),79,.
Cc1sc2cc(C(=O)N3CCN(C)CC3)[nH]c2c1CN1CCOCC1,.,.
CCC(C)CNC(=O)c1n[nH]c2c1CN(C(=O)c1ccccc1C)CC2 (centres undefined),.,.
C=CCn1c(=O)c2c(ncn2Cc2ccc(C)cc2)n(-c2cccc(F)c2)c1=O,.,.
CC(C)CCNC(=O)c1cccc(-c2nc(-c3ccc(F)cc3)no2)c1,.,.
CCn1c(N2CCC(C(=O)Nc3ccc(F)c(Cl)c3)CC2)cc(=O)n(C)c1=O,.,.
Cc1ccc2c(S(=O)(=O)O)ccc(O)c2n1,.,.
O=c1c2ccccc2nc(SCc2ccccc2F)n1Cc1ccco1,.,.
SMILES,mHTT-CaM PPI inh,Pf apPOL inh
COc1ccccc1CNc1ccc2c(c1)ncn2-c1ccccc1,69,.
COc1ccc2c(c1)N1CCN(Cc3ccc(F)cc3)CC1C(C(=O)NC1CC1)C2 (centres undefined),93.2,.
O=C(c1nn2c(C(F)(F)F)cc(-c3ccco3)nc2c1Cl)N1CCOCC1,.,.
Cc1sc(C(=O)N2CCCC2)c2ncnc(NCc3ccc(F)c(Cl)c3)c12,99.9,.
COc1cc(C(C[N+](=O)[O-])c2c(C)[nH]c3ccccc23)ccc1O (centres undefined),61,.
Cc1c(C2CC(C(F)(F)F)n3nccc3N2)cnn1C (centres undefined),.,/
CC1CCc2cc(F)cc3c(O)c(C(=O)NCCN4CCOCC4)c(=O)n1c23 (centres undefined),.,.
Cn1nc(C(=O)NCc2ccc(Cl)cc2)c2c1CCN(C(=O)C1CC1)C2,83,.
CCN1c2cc(C)ccc2-n2cccc2C12CCN(C(=O)Nc1ccc(OC)cc1)CC2,56.1,.
CCn1cc(C(=O)Nc2cc(OC)c(OC)c(OC)c2)c(=O)c2ccc(C)nc21,.,.
Cc1ccc(N2CC(C(=O)Nc3ccc(Cl)cc3Cl)CC2=O)cc1 (centres undefined),.,.
COc1cc2c(cc1OC)C(COc1cccc(C(F)(F)F)c1)N(C(=O)C1CC1)CC2 (centres undefined),95,.
Cc1ccc(-c2n[nH]c3c2CN(C(=O)NCc2ccco2)CC3)cc1,64,.
COc1cccc(CN2CCc3nc(Nc4ccc5c(c4)OCO5)ncc3C2)c1,84,.
O=C(O)CCCNc1ccc([N+](=O)[O-])cc1[N+](=O)[O-],/,.
C=CCOc1nc(NCC)nc(NCC)n1,.,.

# Screening data as filed in PubChem.
